Screening data: PubChem BioAssay, several laboratories
p97 ATPase inh = inhibitors of human p97 ATPase; hit rate 0.42% among 220,000; recombinant p97 ATPase, Kinase-Glo ATP luminescence, 3 h; inhibition, % at 8 µM; AID 1481; in the data active = inhibition above about 15%;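 note: 0% = DMSO vehicle and 100% = wells lacking enzyme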
L major viab = reduces viability of Leishmania major promastigotes. resazurin fluorescence viability. inhibition, % at 10 µM. hit rate 9% among 200,000; in the data active = inhibition above about 50%;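 note: promastigotes grown with compound for 44 hours at 28 °C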
ROMK mod = modulators of human ROMK potassium channel. P48048. AID 1918. hit rate 2% among 130,000. Tet-inducible ROMK, thallium flux fluorescence; actives lie on both sides. B-score at 10 µM;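 active = signal ratio slope over the read window, or its plate-corrected B-score, at least 3 SD from the plate mean, either direction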;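 note: B-score of the F/F0 ratio slope over 7 to 12 s after thallium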
Target sequence (P48048 whole entry, looked up): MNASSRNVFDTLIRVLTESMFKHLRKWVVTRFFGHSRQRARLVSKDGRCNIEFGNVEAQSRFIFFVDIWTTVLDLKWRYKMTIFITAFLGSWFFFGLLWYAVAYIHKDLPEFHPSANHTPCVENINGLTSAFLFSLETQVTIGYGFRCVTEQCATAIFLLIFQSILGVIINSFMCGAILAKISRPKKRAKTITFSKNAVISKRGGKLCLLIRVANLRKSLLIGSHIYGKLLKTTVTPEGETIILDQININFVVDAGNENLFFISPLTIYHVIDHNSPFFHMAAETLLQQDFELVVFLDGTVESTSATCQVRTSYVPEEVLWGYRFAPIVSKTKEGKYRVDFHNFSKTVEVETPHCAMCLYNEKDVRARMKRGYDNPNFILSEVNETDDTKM
HCT116 bCat-KO = beta-catenin-lacking colon tumor cell growth suppression; viability, % at 10 µM; hit rate 1.5% among 140,000; AID 818; HCT116 beta-catenin knockout viability, CellTiter-Glo, 60 h; stronger effect = lower value;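 active = viability at or under a set limit, the compound median less 4 SD, cut at about 6% in these data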;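 note: 0% = Hyamine 1622 control at 20 µM and 100% = untreated cell control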
INS promoter inh = TRM-6 insulin promoter activity inhibition. TRM-6 cells (human fetal islet line), insulin promoter-eGFP reporter, imaging; reporter expression induced with tamoxifen. hit rate 0.9% among 130,000. inhibition, % at 2 µM;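 active = inhibition above the mean plus 3 SD, with well images judged a real hit on visual review, cut at about 60% in these data, passing the limit was not always enough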
PTEN del growth = suppresses growth of cells with PTEN deletion | viability, % at 10 µM | HCT116 PTEN-null viability, CellTiter-Glo, 60 h; stronger effect = lower value | AID 827 | hit rate 1.2% among 140,000;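 active = viability at or below a set limit, 4 SD under the median of all tested compounds, cut at about 3.7% in these data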;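 note: PTEN knockout HCT116 line with beta catenin targeted HCT116 as companion control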
Active calls of the source: *; i = inactive; . = no result given. Compounds with a hit are over-represented: about 10% of the library has one in this group of screens.

SMILES	p97 ATPase inh	L major viab	ROMK mod	HCT116 bCat-KO	INS promoter inh	PTEN del growth
Cc1nn(C)c(C)c1S(=O)(=O)N(CC(=O)N1CCc2ccccc2C1)c1ccc(C(C)C)cc1	-5.0	47.3	.	81.5	.	71.8
O=S(=O)(NCc1cn2ccccc2n1)c1ccccc1F	7.3	.	0.84	.	.	.
COc1cccc(NC(=S)N(CCc2c(C)[nH]c3ccccc23)Cc2cccs2)c1	3.6	24.6	0.361	56.5	23.8	38.8
Cc1ccn2cc(-c3cccc([N+](=O)[O-])c3)nc2c1	-8.9	20.6	-1.85	.	44.4	.
CCOC(=O)N1CCN(C(=O)c2ccc3c(=O)n(CC4CCCO4)c(=S)[nH]c3c2)CC1 (stereo unspecified)	0.5	-3.7	.	82.4	29.7	110.4
CCOc1ccccc1-n1c(SCC(=O)Nc2nccs2)nnc1-c1ccoc1C	-2.7	73.0*	-0.00697	68.7	.	72.3
CCS(=O)(=O)N1CCN(S(=O)(=O)c2ccc(F)cc2)CC1	1.2	-4.1	.	99.3	.	106.8
C[n+]1c2n(c3ccccc31)N=C(c1ccccc1)CS2	1.8	97.6*	0.269	10.5	31.2	14.4
CCCCCCc1cc2cc(C(=O)NCc3ccccc3)c(=N)oc2cc1O	-6.0	-5.7	-0.25	99.0	38.1	94.1
Cc1cc(C)c2[nH]c(O)c(N=NC(=S)NCC3CCCO3)c2c1 (stereo unspecified)	5.4	13.7	0.185	77.7	-71.4	74.2
C=C(C)CSc1[nH]c(=O)cc(C)c1C#N	0.2	-13.3	-0.273	.	-150.0	.
COc1ccccc1Nc1nc(-c2sc(NC(=O)C(C)(C)C)nc2C)cs1	-2.7	99.7*	.	93.1	-15.6	98.4
CC(=O)c1cnc(-c2ccccc2Cl)s1	0.0	-17.1	-1.57	.	76.9*	.
C=CCn1cc(C(=O)OCC)c(=O)c2cc(F)c(F)cc21	2.3	.	0.167	.	.	.
COc1ccc(NC(=S)N2CCCC(c3nc4ccc(C)cc4[nH]3)C2)cc1 (stereo unspecified)	1.6	94.2*	-0.122	.	.	.
COc1ccccc1Nc1nnc(SCC(=O)NC(=O)Nc2ccc3c(c2)OCCO3)s1	3.2	55.5*	-0.144	17.9	-77.8	14.4
CCCOc1ccc(C(C)=O)cc1CN1CCOCC1	-4.0	-3.8	-0.179	95.0	.	97.6
CSCCC(NC(=O)c1cccc(S(=O)(=O)N2CCOCC2)c1)C(=O)Nc1ccc(F)cc1 (stereo unspecified)	-5.7	72.5*	0.312	92.2	2.7	97.8
Cc1cc(=O)[nH]c(N/N=C/c2ccc(OC(=O)c3cccnc3)cc2)n1	6.1	17.1	-0.437	.	-50.0	.
O=S(=O)(Nc1nc2ccccc2nc1Nc1ccc2c(c1)OCO2)c1ccc(F)cc1	-1.0	1.2	.	46.9	.	42.8
COc1ccccc1N(CC(=O)N/N=C/c1c(O)ccc2ccccc12)S(C)(=O)=O	-0.1	98.9*	-1.49	7.8	12.5	7.5
CCOc1ccc(C(=O)NC(=S)Nc2ccc(N3CCC(C)CC3)cc2)cc1[N+](=O)[O-]	-2.3	87.1*	.	75.0	.	66.5
CCOC(=O)C1(CCc2ccccc2)CCN(Cc2ccc(O)cc2)CC1	-0.2	95.4*	-1.81	.	.	.
COc1cccc(CN2CCN(C3CCN(c4cccc(C)c4C)CC3)CC2CCO)c1 (stereo unspecified)	-6.1	92.0*	-0.544	.	.	.
COC(=O)C1=C(C)N(CCc2c[nH]c3ccc(OC)cc23)C(=O)C1	2.5	17.9	-1.27	.	-33.3	.
SMILES	p97 ATPase inh	L major viab	ROMK mod	HCT116 bCat-KO	INS promoter inh	PTEN del growth
NC(=O)c1ccsc1NC(=O)c1ccc(N2CCCC2=O)cc1	-12.6	13.2	0.487	.	.	.
O=[N+]([O-])c1ccc(/C=N/Nc2nc(N3CCCCC3)nc(N3CCCCC3)n2)cc1	4.1	53.5*	-0.31	.	.	.
CCOC(=O)C1(Cc2ccccc2C(F)(F)F)CCN(CC2CC2)CC1	-5.6	57.4*	-0.805	.	.	.
Cc1ccc(NS(=O)(=O)c2cc(OCC(N)=O)c(C)cc2Cl)cc1	1.1	78.5*	0.575	93.3	0.0	96.6
N#C/C(=C\c1ccc[nH]1)C(=O)N1CCCCC1	2.9	.	.	.	.	.
Cc1ccc(C(NC(=O)NC(C)c2ccccc2)C(Cl)(Cl)Cl)cc1F (stereo unspecified)	2.8	30.0	.	6.1*	.	3.4*
CN1CCN(C(=O)CSc2nc(-c3cccs3)cc(-c3cccs3)c2C#N)CC1	8.2	66.2*	0.0384	3.1*	-321.7	4.5
Brc1cccc(CSc2nnc(-c3ccncc3)o2)c1	2.7	-0.1	-0.689	.	.	.
CCOC(=O)c1c(-c2ccccc2Cl)csc1NC(=O)c1cc(S(=O)(=O)N2CCOCC2)ccc1C	6.9	82.6*	.	73.8	-36.0	77.8
CCOC(=O)c1c(NC(=O)COc2cccc3c2CCN(C)C3=O)sc2c1CCC2	0.1	79.8*	.	15.2	-17.9	18.5
COC(=O)c1ccc(-n2c(C)cc(-c3csc(NC(=O)c4ccc(S(=O)(=O)N(C)C)cc4)n3)c2C)cc1	0.9	56.9*	0.605	95.5	17.9	95.5
CCOC(=O)C1(CCc2ccccc2)CCN(Cc2nccn2CC)CC1	-5.7	30.9	-0.471	.	.	.
Cc1ccc(NC(=S)N(C)Cc2cn(C)c3ccccc23)cc1	2.6	63.0*	0.388	81.0	24.1	77.9
CN1CCc2c(sc(NC(=O)c3cc4cc([N+](=O)[O-])ccc4s3)c2C(N)=O)C1	8.7	100.5*	-0.000968	.	-241.7	.
O=C(CN1CCOCC1)N(c1ccccc1)c1ccc2ccccc2c1	0.9	5.6	0.235	100.2	.	92.4
Cc1ccc(S(=O)(=O)NCC23C=CC(O2)C2C(=O)N(c4ccccc4)C(=O)C23)cc1 (stereo unspecified)	0.8	3.0	0.0391	100.0	-8.1	90.8
O=C(NCc1cccnc1)c1cccc(NC(=O)c2ccco2)c1	-1.4	77.5*	.	93.0	32.5	99.1
COc1ccc2[nH]c3c(=O)n4c(nc3c2c1)SCC4	3.3	11.2	-1.61	.	.	.
CC(=O)N1CCN(Cc2nc3cc(NC(=O)NC4CCCCC4)ccc3n2C)CC1	-1.0	-2.3	0.197	.	.	.
COc1ccc(OC)c(C(=O)CSc2nnc(Cc3cccs3)n2CCc2ccccc2)c1	-1.0	96.9*	.	83.2	2.8	73.8
O=C(Nc1cnccc1C(F)(F)F)NC1CCCCC1	7.4	.	.	.	.	.
CCOC(=O)C1(Cc2ccccc2C(F)(F)F)CCN(C(C)CSC)CC1 (stereo unspecified)	0.1	75.6*	-1.23	.	.	.
CCC(C(=O)Nc1cc(C(=O)Nc2cc(C)ccn2)ccc1Cl)c1ccccc1 (stereo unspecified)	1.3	81.0*	-0.225	74.2	0.0	65.2
O=C(Nc1ccccc1)Nc1ccc(S(=O)(=O)N2CCCCC2)cc1	-4.3	82.5*	.	58.7	-13.8	32.6
CCOC(=O)N1CCC(N2CCCC(C(=O)c3ccccc3OC)C2)CC1 (stereo unspecified)	-1.0	80.4*	-0.8	.	.	.
SMILES	p97 ATPase inh	L major viab	ROMK mod	HCT116 bCat-KO	INS promoter inh	PTEN del growth
Nc1nnnn1CC(=O)N/N=C/c1ccccn1	0.9	.	.	.	.	.
COc1ccccc1C1=NNC(=Nc2cccc(S(=O)(=O)N(C)C)c2)SC1	6.4	-6.2	.	.	21.4	.
Cc1cc(S(=O)(=O)NC2CCCCC2)ccc1OCC(=O)NCc1ccccn1	-3.5	-8.9	0.0119	101.8	-334.3	97.8
O=C(Nc1ccon1)c1cccc(S(=O)(=O)N2CCCC2)c1	3.5	-0.9	.	97.6	20.6	100.6
CCOC(=O)C1CCCN(Cc2nc(N)nc(Nc3ccc(Cl)cc3)n2)C1 (stereo unspecified)	3.9	71.2*	.	41.5	4.0	43.5
COc1cc(CNCc2ccccn2)ccc1OCc1ccc(Cl)cc1	-1.9	96.2*	.	59.0	.	70.4
O=C(Nc1ncc(Cc2ccc(Cl)cc2Cl)s1)c1ccc([N+](=O)[O-])cc1	2.9	53.2*	1.62	47.0	-26.3	34.6
CCCC(=O)NC(=S)Nc1ccc(N2CCOCC2)c(Cl)c1	-2.2	60.5*	.	87.8	5.1	87.8
